# Measured values reported in ChEMBL document CHEMBL5724796, “Tm Shift (DSF) assay results for EUbOPEN Chemogenomics Library” (2024).
# Target: Cyclin-dependent kinase 2 (Homo sapiens) (UniProt P24941)
# Details: Compound concentration 20.0 uM
row,Compound,ΔTm [°C]
1,CCCCCCNC(=O)n1cc(F)c(=O)[nH]c1=O,-0.24
2,CNC(=O)N1CCc2c(c(N3CCCc4cc(-c5cnn(C)c5)c(C(F)F)cc43)nn2C2CCOCC2)C1,0.2
3,CNCC[C@@H](Oc1ccccc1C)c1ccccc1,0.13
4,CC1C(C#N)=C(N)OC2=C1C(=O)CC(c1cccc3ccccc13)C2 (stereo not given),-0.28
5,Cn1nc2c(=O)n(CC3(O)CCN(C(=O)C[C@H](c4ccccc4)C(F)(F)F)CC3)cnc2c1-c1ccc(CN)cc1,0.12
6,CCCCCCCCCCCCC/C=C/[C@@H](O)[C@H](CO)NC(=O)CCl,-0.22

# Target: Casein kinase I isoform delta (Homo sapiens) (UniProt P48730)
# Details: Compound concentration 20.0 uM
# Chain of Casein kinase I isoform delta (Homo sapiens) (P48730 whole entry, looked up, canonical isoform): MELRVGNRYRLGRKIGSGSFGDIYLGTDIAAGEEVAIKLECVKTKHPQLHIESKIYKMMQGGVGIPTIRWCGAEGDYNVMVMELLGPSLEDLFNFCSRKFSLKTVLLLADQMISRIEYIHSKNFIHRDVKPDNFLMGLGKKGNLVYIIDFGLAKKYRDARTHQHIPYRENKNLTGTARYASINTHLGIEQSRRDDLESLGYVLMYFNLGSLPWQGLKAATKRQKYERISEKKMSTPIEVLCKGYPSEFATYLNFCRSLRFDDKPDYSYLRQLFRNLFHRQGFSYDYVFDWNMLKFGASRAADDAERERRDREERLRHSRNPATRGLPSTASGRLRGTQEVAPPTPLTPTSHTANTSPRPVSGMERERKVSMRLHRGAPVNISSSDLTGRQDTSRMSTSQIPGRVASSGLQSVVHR
row,Compound,ΔTm [°C]
1,O=C(NCC1CCOCC1)c1n[nH]cc1NC(=O)c1c(F)cccc1F,1.77
2,Oc1ccc(-c2c(-c3ccccc3)nn3c(C(F)(F)F)cc(C(F)(F)F)nc23)cc1,0.39
3,CNC(=O)O[C@H]1COc2ccc(N3CCN(C4COC4)CC3)cc2[C@@H]1NC(=O)c1ccc(F)cc1,0.03
4,CN(CCCCCCNc1ccnc2cc(Cl)ccc12)CCCCCCNc1ccnc2cc(Cl)ccc12,-0.85
5,COc1cc(-c2cn(C)c(=O)c3cnccc23)cc(OC)c1CN(C)CC(=O)NCCOCCOCCNc1cccc2c1C(=O)N(C1CCC(=O)NC1=O)C2=O (stereo not given),0.06
6,CC(C)c1c(-c2cnn(C(C)(C)C)c2)[nH]c2c(C#N)cnn2c1=O,-0.24
7,CS(=O)(=O)c1ccc(-c2nnc(C=Cc3nnc(-c4ccc(C#N)cc4)o3)n2-c2ccccc2Cl)nc1,-0.25
8,O=C(N1CCCCC1c1ccccc1)n1cc(-c2ccc(-c3cccc(CO)c3)cc2)nn1 (stereo not given),-10.5
9,CS(=O)(=O)c1ccc(Oc2cc(F)cc(C#N)c2)c2c1C(O)C(F)C2 (stereo not given),-0.13
